From PubChem BioAssay (NCI)
About 83,000 compounds went through this panel and 20% of them were active in at least one assay; those are over-represented in the sample as a whole.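 In brief: 96-well plates, 48 h treatment, single concentration, percent growth endpoint.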 The source made the active and inactive calls. Rule for the calls: active = growth percent below 10; inactive = the rest.

The molecules below were run on HL-60(TB) leukemia (assay: NCI-60 one-dose screen, 48 h (100 = growth as untreated, 0 = no growth, -100 = all killed)). Conditions: 10 µM unless noted.

| Compound | growth |
| --- | --- |
| COc1ccc2nc3cc(Cl)ccc3c(N3CCN(c4nccc(Nc5ccc(Cl)cc5)n4)CC3)c2c1 | 48% (inactive) |
| CCOc1cccnc1/C=N/NC(N)=S | -17% (active) |
| CN(C)CCCN=c1cc2c(=O)n(CCCN(C)C)c(=O)c3c(NCCCN(C)C)cc4c(O)n(CCCN(C)C)c(=O)c1c4c3-2 | 61.2% (inactive) |
| O=C(O)c1c([N+](=O)[O-])cnc2ccccc12 | 92.4% (inactive) |
| O=C(Nc1ccc(Cl)cc1)C1=NCCCCN1 | 96.6% (inactive) |
| C/C(=N\NC(=O)c1ccc(C(C)(C)C)cc1)c1ccc(O)cc1O | 9.36% (active) |
| COC(=O)/C=C1/SC(=Nc2cccc(Cl)c2)N(CCc2c[nH]c3ccc(O)cc23)C1=O | -11.4% (active) |
| CN(C)CCOC(=O)Nc1ccc(Cl)cc1 | 100% (inactive) |
| CS(=O)(=O)c1ccc(N/N=C/c2c(-c3ccc(S(C)(=O)=O)cc3)[nH]c3ccc(F)cc23)cc1 | -14.6% (active) |
| O=C1NC(=S)S/C1=C\N1N=C(c2ccc(Cl)cc2)CC1c1ccc(F)cc1 (stereo not given) | 99.5% (inactive) |
| CC(=O)c1cccc(Nc2ncnc3ccc(NC(=O)c4ccco4)cc23)c1 | 122% (inactive) |
| COc1ccc(-n2nc(C(=O)NCC(=O)Nc3nc4cc(OC)ccc4s3)c3ccccc3c2=O)cc1 | 61.7% (inactive) |
| Cn1c2c(cc(S(=O)(=O)c3ccccc3)c1=O)CCc1c-2cnn1-c1cccc(Cl)c1 | 107% (inactive) |
| CCCCCCN1CSC(=S)N(CCCCCC)C1 | 112% (inactive) |
| CC(=O)Nc1cc2c3c(cccc3c1)-c1ccccc1-2 | 0.506% (active) |
| N#Cc1c(-c2ccc(Cl)cc2)nc(NN=Cc2ccco2)nc1N1CCOCC1 | 108% (inactive) |
| COC(=O)[C@]1(C)CCC[C@]2(C)[C@H]3C[C@@H]4[C@H]5[C@@H]6CC/C(=N\OCC/C(N)=N/O)[C@H]5[C@@]3(CC[C@H]21)CC4(C(C)C)O6 | 30.6% (inactive) |
| O=C(Nc1ccc(F)cc1)Nc1ccc(Br)c(C(F)(F)F)c1 | -41.9% (active) |
| CCCCn1c(=O)[nH]c2c(c1=O)C(c1ccc(Cl)cc1)c1c([nH]c(=O)n(CCCC)c1=O)N2 | 99.2% (inactive) |
| O=C(/C=C/c1ccc(C(F)(F)F)cc1)c1ccc(Nc2nc(NCCO)nc(Nc3ccc(Cl)cc3)n2)cc1 | 77% (inactive) |

| Compound | growth |
| --- | --- |
| CC(NC(=O)C(C)Oc1ccc(Cl)cc1Cl)C(=O)O (stereo not given) | 105% (inactive) |
| Nc1no[n+]([O-])c1-c1nnc2c(n1)-c1ccccc1C2=O | 13.1% (inactive) |
| CCS(=O)(=O)OCCO[C@H]1Cc2cc3ccc(=O)oc3cc2OC1(C)C | 106% (inactive) |
| ClC1=C(Cl)C(Cl)=C(Cl)C1=Cc1ccc(Cl)cc1Cl | -12.7% (active) |
| OC(c1cc(-c2cccc(Cl)c2)nc2ccccc12)C1CCCCN1 (stereo not given) | -63.1% (active) |
| O=C(O)c1cc(C(F)(F)F)cc(C(F)(F)F)c1 | 88.2% (inactive) |
| C#C[C@]1(O)CC[C@H]2[C@@H]3CC=C4c5nc(Nc6ccccc6[N+](=O)[O-])sc5CC[C@]4(C)[C@H]3CC[C@@]21C | 77.7% (inactive) |
| CC(=O)Nc1nonc1-c1nc2ccccc2n1Cc1ccc(C(C)(C)C)cc1 | 56.8% (inactive) |
| CN1CCC2(CC1)N=C(SCC(=O)Nc1cnc3ccccc3c1)C(c1ccc(Br)cc1)=N2 | -40.7% (active) |
| O=C1Nc2ccc(F)cc2/C1=N/c1nnc(Sc2ccccc2)s1 | 49.6% (inactive) |
| O=c1[nH]n(-c2ccccc2)c(=O)cc1Cl | 103% (inactive) |
| COC(=O)/C=C1/SC(=Nc2ccc([N+](=O)[O-])cc2)N(CCc2c[nH]c3ccccc23)C1=O | 69.8% (inactive) |
| S=c1nc(-c2ccccc2)oc(=NC2CCCCC2)n1C1CCCCC1 | -36.5% (active) |
| COc1cccc(-c2cn3nc(-c4cn(C)c5ccccc45)sc3n2)c1 | 104% (inactive) |
| COc1ccc(/C=C2\SC(=O)N(CN3CCN(c4cc5c(cc4F)c(=O)c(C(=O)O)cn5C4CC4)CC3)C2=O)cc1 | 109% (inactive) |
| COC1CC(OC(=O)c2ccc([N+](=O)[O-])cc2)C(COC(=O)c2ccc([N+](=O)[O-])cc2)O1 (stereo not given) | 97% (inactive) |
| O=C1C(Nc2ccc(Br)cc2)=C(I)C(=O)c2ncccc21 | -43.2% (active) |
| O=c1[nH]c(=S)[nH]c2nc[nH]c12 | 87% (inactive) |
| NS(=O)(=O)c1ccc(N2N=C(c3cccs3)CC2c2ccccc2O)cc1 (stereo not given) | -25.9% (active) |
| CC(=O)c1nn(-c2ccc(C)cc2)cc1C(=O)c1cc2c(ccc3ccccc32)oc1=O | 104% (inactive) |
